# Rows were chosen to be rich in hits. Some 1.4% of all compounds tested hit in one or more screens of this group.
# AmpC inh no detg – qHTS Inhibitors of AmpC Beta-Lactamase (assay without detergent); P00811; Potency, µM (doses to about 57.1 µM), hits mostly inhibitors; 0.52% of 330,000 active; AmpC nitrocefin hydrolysis, absorbance 480 nm, 0.0001% Triton; AID 485341, 2010; note: nearly all actives have a fitted effect of over 20% in size
# Target sequence (P00811 whole entry, looked up): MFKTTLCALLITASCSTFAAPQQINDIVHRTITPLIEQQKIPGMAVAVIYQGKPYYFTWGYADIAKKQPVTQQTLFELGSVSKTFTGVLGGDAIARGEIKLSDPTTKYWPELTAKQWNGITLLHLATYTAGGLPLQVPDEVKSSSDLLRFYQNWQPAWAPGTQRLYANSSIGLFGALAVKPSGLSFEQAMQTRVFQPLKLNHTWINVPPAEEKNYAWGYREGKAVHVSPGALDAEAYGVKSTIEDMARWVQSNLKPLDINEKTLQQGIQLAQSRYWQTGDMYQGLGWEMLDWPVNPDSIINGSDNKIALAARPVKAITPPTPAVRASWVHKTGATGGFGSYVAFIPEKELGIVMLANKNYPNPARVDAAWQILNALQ
#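 AmpC (5.3 nM in the dispensed reagent) in 20 mM phosphate pH 7.0 with 0.01% (detergent screen) or 0.0001% Triton X-100 was preincubated with compounds for 15 min at room temperature. Nitrocefin was then added from an 800 uM solution, and hydrolysis was followed at 480 nm.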
# VACV mCherry inh – qHTS for Stage-Specific Inhibitors of Vaccinia Orthopoxvirus: mCherry Reporter Primary qHTS | Vaccinia virus mCherry reporter infection, fluorescence | 0.63% of 310,000 active | Potency, µM (titrated, usually from 36.5 µM), usual class: inhibitors; calls by dose curve; tested in A549 cells; note: nearly all actives have a fitted effect of over 35% in size
# VACV Venus inh – qHTS for Stage-Specific Inhibitors of Vaccinia Orthopoxvirus: Venus Reporter Primary qHTS; AID 720580, 2013; Potency, µM (highest dose often 36.5 µM), hits mostly inhibitors; 0.46% of 330,000 active; Vaccinia virus Venus reporter expression, fluorescence; calls by dose curve; tested in A549 cells; note: nearly all actives have a fitted effect of over 30% in size
# SARS PLpro yeast-1 – qHTS of Yeast-based Assay for SARS-CoV PLP; S. cerevisiae expressing SARS-CoV PLpro, growth rescue; 0.19% of 330,000 active; AID 485353, 2010; Potency, µM (titrated, usually from 32.9 µM), hits mostly activators; calls by dose curve; note: nearly all actives have a fitted effect of over 55% in size
# AMA1-RON2 inh – qHTS for Inhibitors of AMA1-RON; Towards Development of Antimalarial Drug Lead: Primary Screen; AlphaScreen AMA1-biotinylated RON2 peptide binding; Plasmodium falciparum AMA1 (3D7) - RON2 peptide interaction; Potency, µM (doses to about 58.2 µM), usual class: inhibitors; 0.2% of 360,000 active; note: nearly all actives have a fitted effect of over 45% in size
#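 AMA1 (3D7) with his tag at 25 nM final met compounds first, then biotinylated RON2 peptide at 25 nM; detection used donor plus acceptor beads, 10 µg/mL apiece, read by AlphaScreen after 30 min at room temperature.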
# AmpC inh detg – qHTS Inhibitors of AmpC Beta-Lactamase (assay with detergent); P00811; AmpC hydrolysis of nitrocefin, absorbance 480 nm, 0.01% Triton; Potency, µM (highest dose often 114 µM), hits mostly inhibitors; 0.041% of 370,000 active; note: nearly all actives have a fitted effect of over 25% in size
#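 20 mM phosphate pH 7.0 + 0.01% (detergent screen) or 0.0001% Triton X-100; 5.3 nM AmpC reagent; cpd preinc 15 min RT; nitrocefin (800 uM stock) to start; A480 q20 s × 4 min; Activity was normalised to no-enzyme and no-compound control wells.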
# SARS PLpro yeast-2 – qHTS of Yeast-based Assay for SARS-CoV PLP: Hit Validation | 19% of 1,000 active | AID 652038, 2013 | calls only | shares compounds with SARS PLpro yeast-1 | yeast expressing SARS-CoV PLpro, growth phenotype rescue; call rule not given here
# Hits are given with their value; – = inactive; ? = inconclusive; · = not tested or not shown; + = active, no number; [ ] = another dose, or the depositor's remark. Unless noted, calls come from the whole dose curve; as a rule, active = well fitted curve in the direction sought with a large enough effect; inconclusive = small, poorly fitted or top-dose-only effect, or another doubt; inactive = no such curve, though single readings can be large; an effect the other way counts as inactive or inconclusive.
SMILES,AmpC inh no detg,VACV mCherry inh,VACV Venus inh,SARS PLpro yeast-1,AMA1-RON2 inh,AmpC inh detg,SARS PLpro yeast-2
COCCNC(=S)N/N=C(\C)c1ccc(OC)cc1,–,–,–,22µM,–[11.6 µM],–,+
O=C(Nc1ccc(N2CCN(C(=O)c3ccco3)CC2)c(Cl)c1)c1cc2ccccc2o1,–,11.2µM,15.8µM,–,–,–,·
CCOc1ccc(C(=O)Nc2ccc(NC(=O)c3cccs3)cc2)cc1[N+](=O)[O-],–,–,–,4µM,–,–,+
O=C(Nc1ccc(Cl)c(S(=O)(=O)N2CCCCC2)c1)c1ccncc1,–,–,–,5µM,–,–,–
COc1cc(NS(=O)(=O)c2ccc(NC(=O)COc3ccc(C)cc3)cc2)nc(OC)n1,–,·,·,11µM,–,?,–
Cc1cc(C)cc(NC(=S)Nc2ccccn2)c1,–,–,–,3.2µM,–,–,+
COc1ccccc1C1CN(CC(=O)N[C@H]2CCCCNC2=O)Cc2ccccc2O1 (stereo partly drawn),·,–,–,·,·,·,·
Cc1cccc(C(=O)NCC(=O)OCC(=O)c2ccc3ccccc3c2)c1,·,–,–,·,·,·,·
Cc1c(CN2CCOc3c(O)cc(-c4nc5ccccc5s4)cc3C2)cnn1C,·,–,–,·,·,·,·
CCCCCOc1ccc(N2C(=O)CC(N(O)c3ccccc3)C2=O)cc1 (stereo not drawn),20µM,·,·,–,–,?,·
CC(C)(C)c1ccc(S(=O)(=O)/N=C2\C=C(NS(=O)(=O)c3ccccc3)C(=O)c3ccccc32)cc1,–,–,–,–,–,–,·
O=[N+]([O-])c1ccc(N2CCN(S(=O)(=O)c3ccc(Cl)cc3)CC2)cc1NCc1cccnc1,–,–,–,–,–,–,·
COc1cc(NC(=S)NCc2ccc(S(N)(=O)=O)cc2)c(OC)cc1Cl,–,–,–,?,–,?,–
O=C(c1ccc(O)c(Cl)c1)N1CCN(S(=O)(=O)c2ccccc2)CC1,–,–,–,?,–,–,–
CCOc1ccc(NC(=O)NC2CCOC(C)(C)C2)cc1 (stereo not drawn),–,·,–,?,–,–,–
CC(C)NC(=O)c1cn(C2CCC(NC(=O)C(C)(C)C)CC2)nn1 (stereo not drawn),·,–,–,·,·,·,·
O=[N+]([O-])c1ccc(N2CCOCC2)c2cccnc12,–,–,–,–,–,–,·
COCCN1CC(O)=C(c2nc3ccccc3c(=O)[nH]2)C1=N,–,·,–,–,–,?,·
COc1cc(-c2cnc3ccccc3c2)cc2c1OCCN(C(=O)CCn1nc(C)cc1C)C2,·,–,–,·,·,·,·
Cc1[nH]n(-c2cccc3ccccc23)c(=O)c1/C=N/NC(=O)c1cccc([N+](=O)[O-])c1,?,–,–,?,–,–,+
CCN1CCCC1CN(Cc1cc2c(C)cc(C)cc2[nH]c1=O)C(=O)NC1CCCCC1 (stereo not drawn),–,·,–,?,–,?,–
CCc1ccc(OCc2nnc(SCCN3CCOCC3)n2CC)cc1,–,·,·,?,?,–,–
O=S(=O)(c1ccc2c(c1)OCCO2)N1CCN(c2nc(-c3ccccc3)nc3ccccc23)CC1,·,–,–,·,·,·,·
O=C(Nc1cccc(Cl)c1)Nc1sccc1-c1nc2ccccc2s1,?,–,–,–,–,–,·
CC(C(=O)NCc1ccc2c(c1)OCO2)N1c2cccc3cccc(c23)S1(=O)=O (stereo not drawn),–,–,–,?,–,–,+
SMILES,AmpC inh no detg,VACV mCherry inh,VACV Venus inh,SARS PLpro yeast-1,AMA1-RON2 inh,AmpC inh detg,SARS PLpro yeast-2
Cc1nc([N+](=O)[O-])c(Sc2nc3ccc([N+](=O)[O-])cc3[nH]2)n1Cc1ccccc1,–,?,?,10µM,–,–,–
COCCNC(=O)c1ccc(CS(=O)(=O)c2ccc(C)cc2)o1,–,·,·,?,–,–,–
COC(=O)c1sc(NC(=S)NC(=O)c2ccc(F)cc2)nc1C,–,·,·,–,·,–,·
COc1cc(OC)c(OC)cc1CN1CCOc2ccc(CN3CCN(C(C)=O)CC3)cc2C1,·,–,–,·,·,·,·
COC(C(=O)Nc1ccc(F)cc1)c1ccccc1 (stereo not drawn),–,–,–,15.8µM,–,–,–
CC(=O)Nc1cc([N+](=O)[O-])cc(NC(C)=O)c1NC(C)=O,·,–,–,·,·,·,·
CC(=O)Oc1ccc(-c2cccc(C(=O)OCC(=O)Nc3ccccc3Oc3ccccc3)c2)cc1,–,–,–,?,–,–,+
COc1cc(CNCCN(C)C)c(Br)cc1OCC(=O)NCc1ccccc1,–,–,–,–,–,?,·
Cc1ccc(N2C(=O)CS(=O)(=O)C23C(=O)N(Cc2ccccc2C)c2ccccc23)cc1Cl (stereo not drawn),·,–,–,·,·,–,·
CC(=O)Nc1cccc(-c2nnc(-c3ccccc3)o2)c1,–,–,–,?,–,?,?
O=C(NCC1CCC2(CCN(Cc3ccc4ncccc4c3)CC2)O1)C1CCCO1 (stereo not drawn),·,–,–,·,·,·,·
CN(C)c1ccc(/C=C2\C(=O)/C(=C/c3ccc(N(C)C)cc3)c3ccccc32)cc1,·,–,–,·,·,·,·
CC(C)CCN(Cc1ccco1)C(=O)c1cc2c(Cl)nc3ccccc3c2s1,·,–,–,·,·,–,·
Cc1ncc(-c2ccc(F)cc2)c(C2CCCN(Cc3cccc(O)c3)C2)n1 (stereo not drawn),·,–,–,·,·,·,·
Cc1c(C(=O)NCC2(N3CCOCC3)CCCC2)cnn1-c1nccc(-c2ccccc2F)n1,·,–,–,·,·,·,·
O=C(NN=Cc1ccc(O)c(O)c1)c1ccccc1,·,–,–,·,–,·,·
CCOC(=O)N1CCC(N2Cc3cccc(C(=O)N4CCN(c5cccc(C)c5C)CC4)c3C2=O)CC1,–,–,–,–,–,–,·
Cc1ccc(N2CCN(Cc3nnc(-c4ccccc4F)o3)CC2)c(C)c1,·,–,–,·,·,–,·
O=C(Nc1ccncc1)c1ccc(Cl)c(S(=O)(=O)N2CCCCC2)c1,–,–,–,–,–,–,·
COc1cc(CNc2nc(C)c(-c3ccn(C4Cc5ccccc5C4)n3)s2)cc2c1OCO2,·,–,–,·,·,·,·
COc1cc(/C=N/NC(=O)c2cnccn2)ccc1O,–,–,–,3.55µM,–,?,–
CCOC(=O)C(NC(=O)CC(C)C)(Nc1sc(C)c(CC)c1C#N)C(F)(F)F (stereo not drawn),–,–,–,–,–,–,·
Cc1nnc(SCC(=O)Nc2ccc(Br)cc2)[nH]c1=O,·,–,–,·,·,–,·
COc1ccc(NCN2C(=O)CCC2=O)cc1,–,–,–,?,–,–,–
O=C(Nc1ccc(F)cc1)c1ccccc1,–,–,–,?,–,–,–
COc1cc(/C=N/NC(=O)c2ccncc2)ccc1OC(=O)c1ccco1,–,–,–,–,–,–,·
Cc1ncc2c(c1CNC(=O)/C=C/c1cccs1)CCN(C(=O)c1cc(C(C)C)on1)C2,·,–,–,·,·,·,·

# Screening data: PubChem, National Center for Advancing Translational Sciences (NCATS)
